In all, about 53,000 sequences went through this assay and about 3,700 (7%) were called active. This excerpt belongs to a sample that is enriched for actives. A number with no mark means an inactive call.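 The calls were made as follows: active = gene knockdowns whose robust z-score for IL-1 alpha signal is at least 2 or at most -2, so actives lie on both sides; inactive = the rest.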

A short description of this assay: Components of the Cytosolic LPS Sensing Pathway: Gene Identification via Genome-wide siRNA Screen.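 Also: robust z of the log signal after scaling to non-targeting control siRNA wells of the plate.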 The settings on record: RAW264.7 macrophages, IL-1a HTRF, actives lie on both sides, screened at 100 nM (by protocol), cells primed 5 h with Pam3CSK4 first. In outline:
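Knockdown: 100 nM siRNA, 48h, RAW264.7. Stimulation: Pam3CSK4 5 h, then LipidA via TransIT-TKO 24 h. Output: supernatant IL-1a HTRF, negative-control-normalized, log robust z-score; viability by CellTiter-Glo.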
For orientation: TR-FRET usually uses a lanthanide donor and a delayed reading to cut background.
Consider GGAGGAUAUGAGCAAGUACTT against Isg20, for which the z-score is -0.476.

In the case of GCAUACAAGACCGUGAUCATT against Psmc4, the z-score is -2.03 (active). Under GGAUUGACAGUGGUCUAUATT against Copz1 stands -0.294; under CGAUAAACUGGAUACCACUTT against Sntn, 0.437. Under GGCCAUCUCUUCUACUGUATT against Glt28d2 stands 0.0935; under GCUGAACUGUCUCAGCUCATT against Tmem81, 2.06 (active). Under GCCAAGCUUGUCCAUUGAUTT against Akap9 stands -0.443; under GGGCCAUAAGAUCUGUACUTT against Ccl24, 0.472; under GGAUCCUGGUCCAAACUUUTT against Atraid, -1.52. GCCAUACACAGUGGCAUAATT against Zfp811: the z-score was 0.395. In the case of GGUAAGGAAAACAAAUAUGTT against En1, the z-score is 2.13 (active). To GGAAUUGACUUUAAGACAATT against Boll belongs -0.413; to GGGAAAGUUUUGUUCUGUATT against Ezr, 0.31; to GCUCGAGUACCUGUACCUATT against Elfn1, 3.11 (active). Under GGGAUGAGUUCUUGUAAAUTT against Unc50 stands -1.32; under GGAUCUAGGAGCUGAUUAUTT against Mecr, -1.18; under GGUCAAUAUCCUCGGACAUTT against Hsd17b13, -0.386. To GGAGUCUGCUCUCAUUCUUTT against Slc30a1 belongs -0.214; to GGACUCCAAGAUCAUGGUCTT against Pnck, 1.07; to CCCUUGCUACAAUGAUGCCTT against Mfge8, 2.56 (active). In the case of GGCACAACUGAUUUUGAAATT against Ifngr2, the z-score was -0.362.

For GCAUCGCAUAUUGGAAUGCTT against Lim2, the z-score was 0.366. To GGCUGUCUUACAAUGUAAUTT against Gabrb2 belongs -0.638.

For the sequence GGGUUUAUGUUGCCGACUCTT against Setd7, the z-score was 2.04 (active). Under GGAGUGAUGUCUUCACUGATT against Snx31 stands -1.12; under GGUUCUUAGGAGUUAACUCTT against Klf16, 2.71 (active). Under GGAUUAUGGGAAUUAACUATT against Mpdz stands 1.06; under CCACGCUCUCAAGGUAUAGTT against Cyp2d22, -2.81 (active); under GGGAAGAAGCUAAAGAAGATT against Wipf1, 1.44.

Turning to CCACCUAAUUUAUUGCUGUTT against Mafk, the z-score was 0.745. To CCUUGUCGAGCACAUGAGATT against Zfp69 belongs 0.0825; to CCUGGCAGACGUGGAACAATT against Ppp1r13l, -0.102; to CGUGGAAGACAUACAACCCTT against Tmem181a, 3.03 (active). Take GCCAGAUCAUUGUAUCAAUTT against Tmx3: the z-score was 1.27. Under GGGAUCAACAUUUACCGAATT against Ablim1 stands 0.596; under GGUCUCUCGGACUUUUUCCTT against Adipor1, -0.765.

Consider GGAACAUUUGAAGUGCAAATT against Ilf2, for which the z-score was -0.45. To GGUUGCACUUUUUCAUAGUTT against Bcl2l2 belongs 0.97; to GCCUUUGAUAGUGGUGAAUTT against F11r, -3 (active).

With GGCGAUUCUGGCUCUCUUUTT against Commd9, the z-score is 1.28. To GGAAAGGAAUCCAAAAAUCTT against Lias belongs -0.42. To GCUUGAAUUUCUGUGGAGGTT against Olfr1320 belongs -2.44 (active). Under CCACCGGAUCGAAGACAGUTT against Tanc2 stands -1.28. Turning to GCAUCAACACCUGUUCUAUTT against Olfr376, the z-score was 1.02. Under GGCUCUGAACAGCAUUGACTT against Mdfi stands -0.521; under CCUCAUGUCUACAAAGUUATT against Gvin1, -1.14; under GGAGUAUGGCGAAUUCUAUTT against Hsp90ab1, 1.34.

GGGAUGUGUACCGUUACAUTT against 1700010I14Rik: the z-score is 0.155. To GGAUACGAAAACGACUGCATT against Pdpr belongs 2.05 (active).

As for GCGAUUGAGAGGCUACACUTT against Pigb, the z-score is 0.402. Under GGAACCAACAGAGAAAACUTT against Hr stands 0.317; under “GGUGUACUCUGUUCCCAUGTT against Psmb6”, -1.54. Under “GCGGGACUGACCUCUUAAUTT against Guk1” stands -0.244; under GGCUCUAAAUUUUUUGUUCTT against Derl1, 0.532. To GCUGUCUGAUUCUGAGGUGTT against Slc6a1 belongs 2 (active); to GGACACUAUGCAAUCACCCTT against Rnf216, -0.481; to GGAAAGAUAGAAGACAAACTT against Spry4, -0.0777.

For GGGAUUCUUUUUGUGGAAATT against Trim62, the z-score is 0.636. To CCUGGAGAUUCAGUACGAATT against Krt25 belongs 1.55; to GCAGAUAUUUUUGUAAGCATT against Csmd1, -0.644. For the sequence AAUUCUGGACGAGGAGCAUTT against Abcc5, the z-score is 3.22 (active).

With GGUUUUAUGCAUUAGCUCCTT against Lipf, the z-score is 0.502. For the sequence GGAUCUCUGGGUCUGAAAATT against Ccz1, the z-score was 0.606.

Regarding GCCAAAAAGUGUGUGUUGGTT against Olfr731, the z-score was 0.0799. Under UUGGUUCAACCUCAUCAUATT against Olfr869 stands 2.07 (active).

On to CGUGCCAGACCUAUAGCUUTT against Mlxip, for which the z-score is -0.226. Under GCUUUAAAUAGAGACUAUCTT against Sox30 stands 1.15. To GCAGUCAAUUCCCUUUUACTT against Ankmy1 belongs -0.876.

As to “CCCUUACUUAGUCUCCACUTT against Olig1”, the z-score is -0.025. To GCAGGUUGAACGACAGCGUTT against Dph5 belongs -0.349. To GGAAAGAGGAAAUCUUUAGTT against Furin belongs 2.04 (active); to GGUACCAUAUCUGUGAACATT against Nrxn3, -1.25; to CGGAAUCAUACAUUGGUUCTT against Zfp217, 1.22. To GGCUUCUGGUACAUUAUUGTT against Lcn10 belongs -1.23; to GGAAGAGGCCAGCUAUAACTT against Dcaf1, -2.51 (active); to GGUGUAACUGGGCUGCAUGTT against Avpi1, 0.269. On to CCUAAUCUUCGUGCUUUACTT against Minpp1, for which the z-score was 1.4. To GGAAAGAAUUGAAUACUCGTT against Gpr89 belongs -0.279. To GGCACCAUAGAUGUUUGAGTT against Cyp4f16 belongs -1.34.

Turning to GCUAUAAUUUGACAGUUAGTT against Lrba, the z-score was 0.0367. To CCUAUACAUGCUACUGAACTT against Itga9 belongs -0.723. To CCCAAUUUUUAGUUGCUAATT against Rab2b belongs 0.0495; to GCUCACACUCUUCAUUAUCTT against Olfr1408, -2.91 (active). Take GGGAGCAUUUCCUUAUACUTT against Tpmt: the z-score is 0.67.

GCUGUUCUGCAAAACUGGATT against Rbpms: the z-score is -1.36. Under CCUUUGGUGAAGCCUGGAUTT against Kiss1 stands -0.0609; under “GGAAAGCCACUGUGUAAAATT against Armc9”, 0.594. Under GGGACCGUGAAGAAAAUUUTT against Tmed11 stands -0.926.

On to GGCCGAUGCCAAAUUGGUATT against Olfm1, for which the z-score is 0.0323. Take GGCAUUGACGAGGAUGACCTT against Supt3: the z-score is 2.74 (active). Consider GAAGAAGGAAAAAAACCCATT against Sec61b, for which the z-score is -1.19.

For GGCCGUGUUAAGGAAUCUGTT against Cidea, the z-score is 0.653.

For the sequence GCUGACUCCAUCCUAACAGTT against Cideb, the z-score was -2.6 (active). To GGUAUGCAUGAACAUAAUGTT against Prl7c1 belongs 0.788; to GGAUCAUAGUUACAAGGCUTT against L3mbtl2, 0.458.

Regarding GCAAGUGAGUUAGCAGUCATT against Atp2c1, the z-score was -2.23 (active). To GGGUCAUGGACAAUAGAAATT against Olfr52 belongs -0.833; to GGCGAAAAGCCGUUCCAUUTT against E430018J23Rik, 0.664; to GCCUUUCUUCAGUGUUCACTT against Gm128, 0.498.

As to CCCGUAACCAUUUACUGGUTT against Tyro3, the z-score is 0.85.

With GGGUAGAAUGUGUGUGUCUTT against Abhd15, the z-score was -2.52 (active). As to CCCUGAGAUAGGCAAUGUGTT against Tceanc2, the z-score is -1.57. GGGACCCAAGGAUAUGAAUTT against Rbsn: the z-score was 0.6. To GCGGCUUUACAAGGAUGACTT against Elob belongs 2 (active); to GGAAAAUCUGGAGUUCUUCTT against Npas1, 1.3. With CGGACAAGUGUUUUUCGUUTT against Wwox, the z-score is 0.315.

As for CCUAUUGAGUCAUCCAUCGTT against Utp25, the z-score is -0.586.

As to GGAUCUCUUAGGUAUCUUATT against Nlrp14, the z-score was 1.45.

The values above are taken from PubChem BioAssay AID1508600 (Functional Genomics Laboratory (NCATS/FGL), 2020).
